In PubChem BioAssay (NCI):
This is part of a sample that, as a whole, favours compounds with a hit. Of some 83,000 tested, about 20% had one in any assay.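 The test compound was applied at a single concentration to cells in 96-well plates for 48 hours, and percent growth was recorded.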 Unmarked numbers belong to inactive results. Active and inactive are the calls of the source. Rule for the calls: active = growth percent below 10; inactive = the rest.

How the values were obtained:
Experiment in all cases: NCI-60 one-dose screen, 48 h (100 = growth as untreated, 0 = no growth, -100 = all killed)
Details in all cases: 10 µM unless noted
HCT-15 colon = system: HCT-15 colon
HT29 colon = system: HT29 colon
SNB-75 CNS = system: SNB-75 CNS
SNB-19 CNS = system: SNB-19 CNS
U251 CNS = system: U251 CNS
PC-3 prostate = system: PC-3 prostate
SK-MEL-5 melanoma = system: SK-MEL-5 melanoma
UACC-62 melanoma = system: UACC-62 melanoma
LOX IMVI melanoma = system: LOX IMVI melanoma
SK-MEL-28 melanoma = system: SK-MEL-28 melanoma
SK-MEL-2 melanoma = system: SK-MEL-2 melanoma
EKVX NSCLC = system: EKVX NSCLC
SN12C renal = system: SN12C renal
UO-31 renal = system: UO-31 renal
TK-10 renal = system: TK-10 renal
ACHN renal = system: ACHN renal
CAKI-1 renal = system: CAKI-1 renal
A498 renal = system: A498 renal
CCRF-CEM leukemia = system: CCRF-CEM leukemia

Compound	growth (HCT-15 colon)	growth (HT29 colon)	growth (SNB-75 CNS)	growth (SNB-19 CNS)	growth (U251 CNS)	growth (PC-3 prostate)	growth (SK-MEL-5 melanoma)	growth (UACC-62 melanoma)	growth (LOX IMVI melanoma)	growth (SK-MEL-28 melanoma)	growth (SK-MEL-2 melanoma)	growth (EKVX NSCLC)	growth (SN12C renal)	growth (UO-31 renal)	growth (TK-10 renal)	growth (ACHN renal)	growth (CAKI-1 renal)	growth (A498 renal)	growth (CCRF-CEM leukemia)
COc1cc(C(=O)Nc2cc3c(cc2Oc2cc(C)cc(C)c2)C(=O)N(C)[C@@H](CC(=O)N(C)O)C(=O)N3)c(Br)c(OC)c1OC	-16.2% (active)	-14.5% (active)	-48.1% (active)	-21.9% (active)	-0.595% (active)	-14.5% (active)	-71.7% (active)	-69% (active)	-41.5% (active)	-49.1% (active)	-55.3% (active)	-18.8% (active)	-27.7% (active)	-32.4% (active)	-12.2% (active)	-30% (active)	-5.8% (active)	-56.7% (active)	2.91% (active)
C#Cc1cccc(NC(=O)c2cccc(NC(=O)CCl)c2)c1	-63.4% [8.25 µM] (active)	-7.83% [8.25 µM] (active)	-21.9% [8.25 µM] (active)	11.5% [8.25 µM]	-93.7% [8.25 µM] (active)	-70.8% [8.25 µM] (active)	-93.8% [8.25 µM] (active)	-33.7% [8.25 µM] (active)	-89% [8.25 µM] (active)	37.4% [8.25 µM]	30.8% [8.25 µM]	86.1% [8.25 µM]	-65.9% [8.25 µM] (active)	-98.9% [8.25 µM] (active)	-72.4% [8.25 µM] (active)	-96.8% [8.25 µM] (active)	0.818% [8.25 µM] (active)	46.6% [8.25 µM]	8.26% [8.25 µM] (active)
Cn1cc(-c2nc(-c3c[nH]c4c(Cl)nccc34)cs2)c2cc(F)ccc21	99.2%	87.8%	107%	98%	85.8%	92.9%	94.5%	97.5%	109%	112%	95.6%	94.2%	98.6%	103%	95%	114%	99.2%	83.2%	97.8%
COc1ccc(C(=O)CC#N)cc1	112%	126%	95.5%	103%	100%	105%	97.9%	105%	94.7%	114%	134%	126%	94.1%	105%	137%	108%	127%		
CC(C)c1ccc(Nc2ccc3c(OCCCN4CCN(C)CC4)cccc3n2)cc1	-35.9% (active)	-50.3% (active)	68.9%	63.7%	23.9%	62.9%	58.3%	1.02% (active)	-70.7% (active)	13.7%	105%	80.7%	91.3%	71.5%	91%	80.4%	64.4%	77.8%	30%
Oc1ccc(C2c3ccccc3Oc3ccccc32)c2cccnc12	30.3%	21.7%	27.2%	26.7%	10.8%	34.2%	-58.8% (active)	4.38% (active)	5.35% (active)	36%	27.4%	20.4%	22.9%	4.44% (active)	39.1%	7.81% (active)	0.125% (active)		
C[C@H](c1nc2ccc(N)cc2[nH]1)[C@H]1CC[C@H]2[C@@H]3CCC4=CC(=O)CC[C@]4(C)[C@H]3CC[C@]12C	67.8%	51.8%	39.6%	90.9%	70.7%	82.9%	81.3%	85%	84.2%	89.4%	106%	85.6%	88.3%	65.4%	109%	96.9%	91.3%	70.3%	63.7%
CCNc1nc2ccc(Nc3ccnc4cc(Cl)ccc34)cc2[nH]1	89.8%	51.1%	87.3%	84.8%	75.2%	63.9%	82.6%	92.5%	70.6%	99.5%	103%	89.9%	75.3%	84.9%	99.4%	103%	98.9%	89.5%	42.8%
COc1ccc(-c2nc(S(=O)(=O)c3ccccc3)c(S(=O)CC(=O)N3CCC(C)CC3)o2)cc1 (stereo not drawn)	-48.5% (active)	11%	72%	57.6%	66.2%	40.9%	72.8%	17.9%	-4.12% (active)	19.2%	67.9%	65.7%	-33.3% (active)	-65.9% (active)	33.1%	-29.8% (active)	34.5%	83.8%	1.85% (active)
N#CC1=C(N)Oc2c(cnn2-c2ccc([N+](=O)[O-])cc2[N+](=O)[O-])C1c1ccccc1 (stereo not drawn)	93.2%	110%	86.5%	104%	102%	105%	97.1%	93%	102%	106%	110%	90.6%	101%	79.9%	99.4%	103%	90.6%	50.7%	79.7%
N#CC1=C(N)Oc2c(ccc3ccccc23)C1c1ccccc1Cl (stereo not drawn)	10.7%	70%	13.3%	32.9%	12.4%	20%	9.89% (active)	26.6%	27.3%	50.5%	55.9%	65.3%	22.2%	43.2%	6.11% (active)	34%	27.4%	-10.3% (active)	29.6%
CC(c1ccccc1)C(C(=O)c1ccccc1)c1ccccc1 (stereo not drawn)	107%	75.4%	63.9%	91%	96.3%	94.8%	98.5%	94%	82.3%	94%	85.1%	98.5%	88.5%	119%	66.2%	48.9%	89.2%		
COc1cc2cc(Oc3cccc(NC(=O)Nc4cc(C(F)(F)F)cc(C(F)(F)F)c4)c3)c(C)nc2cc1OC	2.75% (active)	4.89% (active)	9.73% (active)	15.5%	-26.5% (active)	6.82% (active)	-58.5% (active)	-34.6% (active)	1.98% (active)	7.66% (active)	-30.4% (active)	2.88% (active)	7.69% (active)	11.6%	13.2%	5.82% (active)	6.4% (active)	-11.5% (active)	0.186% (active)
COc1ccc(-c2cnc3c(-c4cccc5ncccc45)cnn3c2)cc1	71.6%	43.5%	-13.1% (active)	5.29% (active)	16.3%	50.6%	22.3%	54.2%	72.4%	58.1%	76.1%	80%	37.8%	55.4%	61.7%	7.66% (active)	32.2%	16.1%	98.4%
COc1cc(-c2cc(-c3ccc(N(C)C)cc3)nc(N3CCOCC3)c2C#N)cc(OC)c1OC	44.1%	12.1%	25.3%	45%	24.2%	44.4%	3.48% (active)	-39% (active)	-58.6% (active)	65.4%	34.5%	51.2%	53.4%	54.8%	38.4%	46.1%	29.8%	75.5%	30.3%
O=[N+]([O-])c1ccc(N=Nc2cc(S(=O)(=O)O)c3cccc(S(=O)(=O)O)c3c2O)cc1	118%	111%	104%	112%	104%	98.5%	104%	108%	106%	117%	106%	82.7%	104%	66.1%	127%	107%	57.4%	124%	119%
